The whole screen tested about 2,200 compounds, of which about 1,700 (77%) were called active.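 The calls were made as follows: active = mean inhibition across replicate wells exceeding the computed hit threshold (cut at about 13% in these data); inactive = the rest.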 So high a share suggests a set chosen from earlier hits. These entries were drawn from the full list.
Target: Hepatocyte nuclear factor 4-alpha (Homo sapiens) (UniProt P41235)
Test: HNF4 dimerization inhibitors, counter-screen for ABHD5-PLIN5 interaction inhibitor project, biochemical, split-luciferase complementation, luminescence (AID 651674);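 also: light from luciferase halves that rejoin when HNF4 fusion proteins dimerize; 0% = DMSO only wells and the 100% control is not given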
Conditions: at 4 µM, active compounds read high

Sequence of Hepatocyte nuclear factor 4-alpha (Homo sapiens) (P41235 whole entry, looked up, the tested form may be a part): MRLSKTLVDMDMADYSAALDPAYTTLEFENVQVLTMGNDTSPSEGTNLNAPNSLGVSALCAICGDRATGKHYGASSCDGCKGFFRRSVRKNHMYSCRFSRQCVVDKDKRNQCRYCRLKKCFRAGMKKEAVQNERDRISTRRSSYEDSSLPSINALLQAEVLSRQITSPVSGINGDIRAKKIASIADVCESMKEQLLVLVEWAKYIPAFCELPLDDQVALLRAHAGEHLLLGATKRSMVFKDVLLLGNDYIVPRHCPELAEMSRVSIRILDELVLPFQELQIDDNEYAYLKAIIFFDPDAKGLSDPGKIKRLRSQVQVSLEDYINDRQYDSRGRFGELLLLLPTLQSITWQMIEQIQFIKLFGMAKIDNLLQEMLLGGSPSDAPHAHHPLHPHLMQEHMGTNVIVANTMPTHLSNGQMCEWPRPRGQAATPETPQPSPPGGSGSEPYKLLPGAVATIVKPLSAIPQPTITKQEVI

Row | Compound | inhibition
1 | COc1ccc(CN2C(=O)NC(=O)/C(=C\c3ccc(OC)c(OC)c3OC)C2=O)cc1 | 31.3% (active)
2 | Cc1cccc(N2C(=O)NC(=O)/C(=C\c3cnn(-c4ccccc4)c3)C2=O)c1 | 68.7% (active)
3 | CN(C)CC1Oc2ccccc2OC1(O)c1ccccc1 (stereo not given) | 104% (active)
4 | CCc1nnc(NS(=O)(=O)c2ccc(N=Cc3c(O)n(-c4ccccc4)c(=O)[nH]c3=O)cc2)s1 | 33.6% (active)
5 | CCOC(=O)[C@]12Cc3ccccc3[C@H]1N(C1CCCCC1)C(=O)c1cc(OC)ccc12 | 27.9% (active)
